In all, about 310,000 compounds went through this assay and about 14,000 (4.5%) showed an effect of 50% or more. The effect is printed as a negative number. This excerpt belongs to a sample that is enriched for strong results.
biological target: human ether-à-go-go-related gene (hERG) potassium channel (human, UniProt Q12809); test: primary screen, population patch clamp on CHO cells stably expressing hERG; higher = less effect of the substance
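Also: peak tail current of the secondary pulse compared with the same well before compound.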

human ether-à-go-go-related gene (hERG) potassium channel, sequence (Q12809 whole entry, looked up): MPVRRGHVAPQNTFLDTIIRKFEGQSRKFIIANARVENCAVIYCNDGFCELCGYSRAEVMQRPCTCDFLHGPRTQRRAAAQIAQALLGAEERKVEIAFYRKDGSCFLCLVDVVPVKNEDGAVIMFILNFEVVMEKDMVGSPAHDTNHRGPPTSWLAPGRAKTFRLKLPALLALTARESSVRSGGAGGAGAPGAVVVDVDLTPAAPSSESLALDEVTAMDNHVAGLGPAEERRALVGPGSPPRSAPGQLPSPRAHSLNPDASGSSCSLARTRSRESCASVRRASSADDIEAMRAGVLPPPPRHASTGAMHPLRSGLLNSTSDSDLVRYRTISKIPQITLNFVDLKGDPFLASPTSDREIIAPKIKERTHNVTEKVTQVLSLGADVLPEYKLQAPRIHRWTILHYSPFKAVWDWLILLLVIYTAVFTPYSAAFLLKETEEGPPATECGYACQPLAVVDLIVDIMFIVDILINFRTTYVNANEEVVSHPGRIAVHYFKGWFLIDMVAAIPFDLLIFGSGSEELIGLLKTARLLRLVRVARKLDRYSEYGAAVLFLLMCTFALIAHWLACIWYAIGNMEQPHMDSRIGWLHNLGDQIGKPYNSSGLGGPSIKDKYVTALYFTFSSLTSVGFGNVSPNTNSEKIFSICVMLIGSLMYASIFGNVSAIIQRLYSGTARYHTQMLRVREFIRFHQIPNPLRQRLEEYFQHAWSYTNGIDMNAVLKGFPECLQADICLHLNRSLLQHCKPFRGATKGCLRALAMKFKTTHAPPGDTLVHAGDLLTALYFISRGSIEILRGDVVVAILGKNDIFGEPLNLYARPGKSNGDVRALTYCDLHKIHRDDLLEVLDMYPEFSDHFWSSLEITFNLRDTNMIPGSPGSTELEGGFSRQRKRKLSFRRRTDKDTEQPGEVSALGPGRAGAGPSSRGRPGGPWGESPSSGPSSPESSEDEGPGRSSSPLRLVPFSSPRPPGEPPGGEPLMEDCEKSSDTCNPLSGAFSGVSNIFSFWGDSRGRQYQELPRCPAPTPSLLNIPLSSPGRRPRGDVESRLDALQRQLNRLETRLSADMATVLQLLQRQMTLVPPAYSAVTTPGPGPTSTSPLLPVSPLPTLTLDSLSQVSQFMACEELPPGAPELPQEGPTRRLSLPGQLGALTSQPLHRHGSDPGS

Row | Structure (SMILES) | hERG current change (%, negative = inhibition) at 10uM [%]
1 | COc1ccc(OC)c2sc(N3CCN(C(=O)c4ccc([N+](=O)[O-])s4)CC3)nc12 | -41.9
2 | Cl.O=[N+]([O-])c1ccc(CN2CCN(c3ccc4ccccc4n3)CC2)cc1 | -12.1
3 | CCCc1nc(C)c2c(=O)[nH]c(-c3cc(S(=O)(=O)N4CCN(CC)CC4)ccc3OCC)nn12.O=C(O)CC(O)(CC(=O)O)C(=O)O | 0.215
4 | S=C(NCCN1CCCCC1)Nc1ccccc1 | 0.941
5 | COCCNC(=S)N1CCC(NC(=O)c2ccco2)CC1 | 15.7
6 | Br.CCn1c(=N)n(CC(=O)C23CC4CC(CC(C4)C2)C3)c2ccccc21 | -32.3
7 | COc1cc([N+](=O)[O-])ccc1NC(=O)COC(=O)CCOc1ccc(C)cc1 | -11.2
8 | COc1ccc(C2c3ccc4ccccc4c3Oc3ncn(CCCN(C)C)c(=N)c32)cc1 (stereo not shown) | -76.4
9 | COC(=O)c1ccc(C)c(NC(=O)CCc2ccc(OC)cc2)c1 | -3.01
10 | COC(=O)Cc1c(C)c2ccc(OC3CCCCC3=O)c(C)c2oc1=O (stereo not shown) | 3.77
11 | CC(Cc1cccs1)NC(=O)Nc1ccc(Cl)cc1 (stereo not shown) | 1.12
12 | CCN1CCCC1CNC(=O)c1ccc2c(c1)N(Cc1cccc(Cl)c1)C(=O)c1ccccc1S2(=O)=O (stereo not shown) | -39.7
13 | O=C1NC(=O)C(CCc2ccncc2)(Cc2cccc(Cl)c2Cl)C(=O)N1c1ccc(Br)cc1 (stereo not shown) | -11
14 | Cc1cccc(N2CCN(C(=O)COc3cccc4c3OC(C)(C)C4)CC2)c1C | -2.16
15 | Fc1ccc(/C=C/c2nnc(-c3cccs3)o2)cc1 | 16.7
16 | CCOc1ccccc1CN1CCC(Oc2cccc(C(=O)NCCOC)c2)CC1 | -30.8
17 | COCC(=O)N1CCN(c2ccc([N+](=O)[O-])cc2)CC1 | -62.7
18 | OCCC1CN(C/C(Cl)=C/c2ccccc2)CCN1C1CCCC1 (stereo not shown) | -77.4
19 | CN(CC(=O)Nc1ccccc1Cl)C(=O)C1CCN(C(=O)c2ccc(Cl)cc2)CC1 | -35.1
20 | COc1ccc(/C=C/CN2CCN(CC(C)C)C(CCO)C2)cc1 (stereo not shown) | -52.2
21 | NC(=O)C1CCCc2c1n(Cc1ccccc1)c1ccccc21 (stereo not shown) | -14.7
22 | COc1ccccc1-n1cc([C@@H]2C[C@H]3CN(c4ccccc4)C(=O)[C@]34CCCN24)cn1 | -17.1
23 | COC(=O)CC1(CC(=O)OC)C(=O)NC(=O)NC1=O | 7.37
24 | Cc1cc(/C=C2\SC(=O)N(C)C2=O)c(C)n1-c1ccc(S(N)(=O)=O)cc1 | 13.3
25 | COc1ccc(OC)c2sc(N(CCCN(C)C)C(=O)c3ccc(S(=O)(=O)N4CCc5ccccc5C4)cc3)nc12.Cl | -8.54
26 | Cn1c(-c2ccc3c(c2)OCO3)cnc1NC(=O)CCC(=O)NCCc1ccccc1 | -6.98
27 | Cc1ccc(NC(=O)CSc2nc3ccccc3c(=O)n2CCCN2CCCCC2)cc1C | -71.9
28 | CCOC(=O)C1=C(C)N(C)C(=S)NC1c1ccc(Cl)cc1 (stereo not shown) | -21.5

Row | Structure (SMILES) | hERG current change (%, negative = inhibition) at 10uM [%]
29 | COc1ccc(C=Nc2cccc3ncccc23)cc1 | 4.44
30 | CCNC(=O)CSc1nnc(-c2cccc(S(=O)(=O)N(CC)CC)c2)n1CCc1ccccc1 | -9.82
31 | CCN(CC)c1cc(C)c2cc(NC(=O)c3ccc(Br)o3)ccc2n1 | -76.1
32 | COc1ccc(Cn2c(C)nnc2-c2cnn(C)c2N)cc1 | 14.8
33 | O=C(COC(=O)c1ccccc1O)Nc1cc([N+](=O)[O-])ccc1Cl | -21.5
34 | c1ccc(Cn2ncc3c(Nc4ccccc4)ncnc32)cc1 | 6.01
35 | CC(C)NC(=O)COC(=O)CNC(=O)c1cc(Cl)cc([N+](=O)[O-])c1 | -0.0659
36 | Cl.Nc1nonc1C(=O)NCCNCc1cc(Br)ccc1OCc1ccc(F)cc1 | -38.2
37 | COc1ccccc1C(=O)C1CCCN(Cc2ccc3c(c2)OCCO3)C1 (stereo not shown) | -40.5
38 | Cn1c(=O)n(Cc2ccc(F)cc2)c(=O)c2c1nc1n2CCN1Cc1ccco1 | -55.4
39 | C=CCN=C1CC(C)(C)CC(=O)/C1=C(\O)CCCN1C(=O)c2ccccc2C1=O | -23.5
40 | O=C(c1cccs1)N1CCN(c2nc3c(F)cc(F)cc3s2)CC1 | -50.1
41 | COc1ccccc1OCc1ccc(C(=O)N(C)c2ccccc2)o1 | 7.76
42 | Cl.Nc1nc(Nc2cccc(F)c2)nc2ccccc12 | -19.3
43 | CCc1ccc(NC(=O)Nc2cc(C(=O)O)ccc2N2CC3CC(C2)c2cccc(=O)n2C3)cc1 (stereo not shown) | 20.4
44 | CC1CCCN(CCCCOc2cccc(Br)c2)C1.O=C(O)C(=O)O (stereo not shown) | -69
45 | COc1ccc(-c2nc(CSCC(=O)N3CCN(C)CC3)c(C)o2)cc1OC | 11.7
46 | COc1ccc(CN2CCCC(C(=O)c3ccc(Cl)cc3)C2)cc1Cn1cccn1 (stereo not shown) | -83.9
47 | O=C(c1cc([N+](=O)[O-])ccc1Cl)N1CCN(c2ccc(F)cc2)CC1 | -27.9
48 | COCCCNCCCCOc1cccc(Br)c1.O=C(O)C(=O)O | -19.3
49 | CCN(CC(=O)NCc1ccc(F)cc1)C(=O)C1CCN(C(=O)Nc2ccccc2)CC1 | -7.79
50 | Cc1ccc(-n2nnnc2SCC(=O)N2CCCCC2)cc1 | -3.3
51 | CN(C(=O)CN1CCN(c2ccc([N+](=O)[O-])cn2)CC1)c1ccccc1 | -49.1
52 | O=C(Nc1ccc(Cl)c(Cl)c1)c1cccnc1 | -2.86
53 | COc1ccc(-c2c3c(=O)n(C)c(=O)n(C)c3cn2N2CCOCC2)cc1 | -52.3
54 | Cc1ccc(OCC(O)CN2CCOCC2)cc1C.Cl (stereo not shown) | 17.7
55 | CN1C(=O)/C(=C/c2cccn2-c2ccc3ccccc3c2)C(=O)NC1=S | 12.2

Source: paper PMC4336329 (PLoS ONE, 2015)
